ELG1 DNA repair – ELG1-dependent DNA repair inhibition; HEK293T ELG1-luciferase reporter, luminescence, 16 h; DNA damage induced by 5-fluorouridine; Potency, µM (titrated, usually from 46.1 µM), without a hit: at the highest dose activity change, negative = inhibition, actives largely listed as inhibitors; actives 2.3% (n = 330,000); further: on the % scale 0 is the no-effect control and ±100 the full control effect; nearly all actives have a fitted effect of over 55% in size
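Cells (2,000 per well) received 5-fluorouridine plus test compound or DMSO and were incubated 16 hr at 37 °C, 5% CO2. Luciferase activity was read by luminescence 30 min after ONE-Glo addition; signal suppression marked inhibition of damage-induced ELG1 function.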
NPC1 prom act – activates the NPC1 promoter. Huh7 NPC1 promoter luciferase reporter, 24 h. actives 2.4% (n = 320,000). Potency, µM (titrated, usually from 9.22 µM), for the others: at the top dose activation, usual class: activators; further: % of control where 0% means no effect; nearly all actives have a fitted effect of over 60% in size
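Readout is luciferase luminescence, reflecting NPC1 promoter activation in stably transfected Huh7 cells after 24 h compound exposure at 37 °C in reduced-serum medium with 10% FBS.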
SMN2 splice up – SMN2 splice variant enhancement | HEK293 SMN2-luciferase splicing reporter, luminescence, 30-36 h | Potency, µM (top dose mostly 46.1 µM), inactives show top-dose activity change, positive = activation, most hits filed as activators | actives 2.8% (n = 210,000) | AID 1458; further: % of control where 0% means no effect; nearly all actives have a fitted effect of over 55% in size
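qHTS luciferase splicing reporter: luminescence rises when SMN2 exon 7 is included in transfected HEK293 cells. Compound exposure lasted 30-36 h at 37C, with 4.5 mM final sodium butyrate as control, followed by a ONE-Glo read.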
ELG1 genotox – inducers of genotoxicity in HEK293T ELG1-luciferase cells. HEK293T ELG1-luciferase reporter, luminescence, 16 h. Potency, µM (titrated, usually from 46 µM), without a hit: top-dose activity change, positive = activation, hits mostly activators. actives 1.3% (n = 330,000). AID 504466; further: % of control where 0% means no effect; nearly all actives have a fitted effect of over 60% in size
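HEK293T cells expressing luciferase-tagged ELG1 were exposed to compound or DMSO vehicle for 16 hr at 37 °C and 5% CO2. Luciferase activity was then measured with ONE-Glo after 30 min at room temperature.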
Rab9 promoter act – activators of Rab9 promoter; Huh7 Rab9 promoter-luciferase reporter, luminescence, 24 h; Potency, µM (series often up to 9.22 µM), inactives show at the top dose activation, negative = inhibition, hits mostly activators; actives 2.8% (n = 320,000); AID 485297; further: % of control where 0% means no effect; nearly all actives have a fitted effect of over 60% in size
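Promoter activation is measured as luciferase luminescence in Huh7 cells stably transfected with a Rab9 promoter–luciferase construct, following 24 h compound exposure at 37 °C and 10 min reagent incubation at ambient temperature.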
FLuc modulator – counter-screen for miR-21 project: firefly luciferase inhibitors or activators | actives 6.9% (n = 360,000) | purified FLuc, Km substrates, luminescence inhibition | P08659 | Potency, µM (top dose mostly 57.5 µM), inactives show at the top dose activity change, negative = inhibition, most hits filed as inhibitors | AID 588342;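 further: plate controls were vehicle for no effect and reference inhibitor for full effect; nearly all actives have a fitted effect of over 55% in size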
Target sequence (P08659 whole entry, looked up): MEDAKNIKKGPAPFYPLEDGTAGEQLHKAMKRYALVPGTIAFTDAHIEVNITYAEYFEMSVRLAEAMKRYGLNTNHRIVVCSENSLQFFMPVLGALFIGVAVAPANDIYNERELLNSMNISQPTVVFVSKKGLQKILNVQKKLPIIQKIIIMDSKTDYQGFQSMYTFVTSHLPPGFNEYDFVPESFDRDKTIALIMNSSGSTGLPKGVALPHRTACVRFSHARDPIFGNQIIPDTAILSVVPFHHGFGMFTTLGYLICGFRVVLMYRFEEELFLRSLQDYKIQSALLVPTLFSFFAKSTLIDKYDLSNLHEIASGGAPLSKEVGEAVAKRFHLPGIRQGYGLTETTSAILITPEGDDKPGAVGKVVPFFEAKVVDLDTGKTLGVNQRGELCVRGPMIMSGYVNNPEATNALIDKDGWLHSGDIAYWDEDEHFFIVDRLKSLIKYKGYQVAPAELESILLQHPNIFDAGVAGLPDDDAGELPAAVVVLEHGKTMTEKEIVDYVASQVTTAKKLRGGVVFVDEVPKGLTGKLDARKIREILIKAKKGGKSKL
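Purified P. pyralis luciferase, 10 nM final, with Km-level 10 uM D-luciferin and 10 uM ATP in 50 mM Tris acetate pH 7.5, 10 mM Mg acetate, 0.01% Tween-20, 0.05% BSA; 6-point qHTS titration about 60 µM downward; luminescence read.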
Numbers without * were called inactive; ! = not active in a repeat; [ ] = dose if it differs, or a comment. Hits are enriched below; roughly 9.4% of the tested compounds scored in any of these assays. The call rests on the fitted dose curve; in most records, active means well fitted curve in the direction sought with a large enough effect; inconclusive means small, poorly fitted or top-dose-only effect, or another doubt; inactive means no such curve, though single readings can be large; an effect the other way counts as inactive or inconclusive. Potency means the concentration at half of the fitted maximal effect.

For COc1cc(NC(=O)CSc2nnc3n2C(C)(C)Cc2ccccc2-3)cc(OC)c1 the results were ELG1 DNA repair 22µM*, NPC1 prom act -1%, SMN2 splice up -34%, ELG1 genotox -12%, Rab9 promoter act 1% and FLuc modulator 0%.
O=C(Nc1cccnc1)c1cn(-c2ccccc2)nc1-c1cccs1 was read as ELG1 DNA repair inconclusive, NPC1 prom act 18%, SMN2 splice up 3%, ELG1 genotox 9%, Rab9 promoter act 1% and FLuc modulator 3µM*.
Screening c1cncc(CNc2ncnc3sccc23)c1 returned ELG1 DNA repair 21µM*, NPC1 prom act -3%, SMN2 splice up -69%, ELG1 genotox -19%, Rab9 promoter act -1% and FLuc modulator 0%.
O=C(CSc1nc2ccc(NC(=O)CSc3nnnn3-c3ccccc3)cc2s1)Nc1ccccc1 was read as ELG1 DNA repair inconclusive, NPC1 prom act -4%, SMN2 splice up -29%, ELG1 genotox 13%, Rab9 promoter act -2% and FLuc modulator 5%.
`CCCCN1C(=O)/C(=C/C=C2\Oc3ccccc3N2CC)SC1=S` gave ELG1 DNA repair 11%, NPC1 prom act -2%, ELG1 genotox 3%, Rab9 promoter act -3% and FLuc modulator -7%.
Screening CC1(C)CC(=O)c2cc(-c3nc(-c4ccc(Br)cc4)cs3)c(=O)n(-c3ccccc3)c2C1 returned SMN2 splice up -1% and FLuc modulator -1%.
For Cc1cccc(N2CCN(c3ccc4cc(S(=O)(=O)N5CCC(C)CC5)ccc4n3)CC2C)c1 (centres undefined) the results were FLuc modulator -3%.
For Cc1n[nH]c(C)c1N1C(=O)c2cccc3c(N4CCCCCC4)ccc(c23)C1=O the results were ELG1 DNA repair inconclusive, NPC1 prom act -5%, SMN2 splice up -33%, ELG1 genotox -2%, Rab9 promoter act -6% and FLuc modulator -3%.
Screening N#Cc1ccc(-c2ccc(OCC(=O)Nc3cccnc3)cc2)cc1 returned ELG1 DNA repair 15µM*, NPC1 prom act -7%, ELG1 genotox -11%, Rab9 promoter act -6% and FLuc modulator inconclusive.
CC(C)(C)C(=O)OCc1cn(-c2ccc(Cl)cc2)nn1 was read as ELG1 DNA repair inconclusive, NPC1 prom act inconclusive, SMN2 splice up 0%, ELG1 genotox inconclusive, Rab9 promoter act 11% and FLuc modulator 15µM*.
Screening C(=N\Nc1ccccn1)/c1c[nH]c2ccccc12 returned ELG1 DNA repair inconclusive, NPC1 prom act -3%, ELG1 genotox inconclusive, Rab9 promoter act 28% and FLuc modulator 15µM*.
For COCCNC(=O)c1ccc2c3n(nc2c1)-c1ccc(C)cc1CO3 the results were ELG1 DNA repair inconclusive, NPC1 prom act 0.71µM*, ELG1 genotox inconclusive, Rab9 promoter act 1.1µM* and FLuc modulator 6.7µM*.
Screening NC(N)=N/N=C(\c1ccc(Cl)cc1)C1CC1 returned SMN2 splice up -10%[9.22 µM].
`COC(=O)c1cnc(SCc2ccc(Cl)cc2)n1C` gave ELG1 DNA repair inconclusive, NPC1 prom act 21%, ELG1 genotox 10%, Rab9 promoter act inconclusive and FLuc modulator inconclusive.
Screening COc1cccc(/C=N/NC(=O)c2cc(-c3cccn3C)n[nH]2)c1 returned ELG1 DNA repair inconclusive, NPC1 prom act -4%, SMN2 splice up 15%, ELG1 genotox -1%, Rab9 promoter act -5% and FLuc modulator inconclusive.
Screening Cc1cc2nn(-c3ccc(F)cc3)nc2cc1NC(=O)c1ccc(OC(C)C)cc1 returned SMN2 splice up 2% and FLuc modulator -3%.
`O=C(CSc1ccc(Cl)cc1)Nc1cccc(-c2nnc(-c3ccco3)o2)c1` gave ELG1 DNA repair inconclusive, NPC1 prom act inconclusive, SMN2 splice up inconclusive, ELG1 genotox 15%, Rab9 promoter act inconclusive and FLuc modulator 0%.
COc1ccccc1CNC(=O)CCNS(=O)(=O)c1ccc2c(c1)CCCC(=O)N2 was read as FLuc modulator 6%.
Screening O=C(OCCN1C(=O)c2cccc3c(N4CCOCC4)ccc(c23)C1=O)c1ccccc1Cl returned ELG1 DNA repair 12µM*, NPC1 prom act -15%, SMN2 splice up -80%, ELG1 genotox -17%, Rab9 promoter act -12% and FLuc modulator -1%.
Screening Cc1ccc(/C=C/C(=O)c2ccccc2O)cc1 returned ELG1 DNA repair inconclusive, NPC1 prom act 18%, ELG1 genotox inconclusive, Rab9 promoter act 20% and FLuc modulator 1.2µM*.
Screening c1ccc(C(NCc2cccnc2)(c2ccccc2)c2ccccc2)cc1 returned NPC1 prom act -15%[46.1 µM] and Rab9 promoter act -22%[46.1 µM].
Screening CC(=O)c1cccc(NC(=O)c2cnn(-c3ccccc3)c2C)c1 returned ELG1 DNA repair inconclusive, NPC1 prom act 3.2µM*, ELG1 genotox inconclusive, Rab9 promoter act 4µM* and FLuc modulator 9.5µM*.
Screening CCCCN(C)c1nnc(NC(=O)Nc2cccc(C(C)=O)c2)s1 returned FLuc modulator -9%.
CN(c1ccccc1)S(=O)(=O)c1nnc(NC(=O)C2CCCCC2)s1 was read as ELG1 DNA repair 9%, NPC1 prom act -2%, ELG1 genotox 2%, Rab9 promoter act 3% and FLuc modulator 0.67µM*!.
`O=C(O)C[C@H](Cc1ccccc1)C(=O)O` gave SMN2 splice up -7%[9.22 µM].
CCC(=O)NC1=C(Cl)C(=O)C(NC(=O)CC)=C(Cl)C1=O was read as ELG1 DNA repair -9%, NPC1 prom act 3%, ELG1 genotox 1%, Rab9 promoter act -4% and FLuc modulator 5.4µM*.
`O=C(CCCCCn1c(=S)[nH]c2cc3c(cc2c1=O)OCO3)N1CCN(c2ccccc2)CC1` gave ELG1 DNA repair 2%, NPC1 prom act -1%, ELG1 genotox 14%, Rab9 promoter act 0% and FLuc modulator 2%.
O=C(Cn1c(-c2cccs2)cc2ccccc21)NCCCN1CCN(c2ccccc2F)CC1 was read as FLuc modulator 3%.
`O=C(Nc1cccc(NC(=O)c2cccs2)c1)c1ccc(Br)cc1` gave ELG1 DNA repair inconclusive, NPC1 prom act -9%, ELG1 genotox -7%, Rab9 promoter act 3% and FLuc modulator inconclusive.
Screening COC(=O)c1ccc(-n2c(/C=C/c3cc(OC)c(OC)c(OC)c3)nc3cc(Cl)ccc3c2=O)cc1 returned FLuc modulator -2%.
For COC(=O)c1sc(N/N=C/c2ccc(C(C)C)cc2)nc1C the results were ELG1 DNA repair inconclusive, NPC1 prom act 29%, ELG1 genotox 13%, Rab9 promoter act inconclusive and FLuc modulator 19µM*.
For COC(=O)c1cn(-c2ccccc2)nc1-c1ccncc1 the results were ELG1 DNA repair 0%, NPC1 prom act 0%, SMN2 splice up -11%, ELG1 genotox 3%, Rab9 promoter act 1% and FLuc modulator 1%.

High-throughput results from PubChem BioAssay.
